What all share (assay): Cytotoxic Profiling of Annotated Libraries Using Quantitative High-Throughput Screening (AID 1296008); also: nearly all actives have a fitted effect of over 60% in size
What all share (settings): Five cell lines viability, CellTiter-Glo ATP luminescence, 48-72 h; max response: stronger effect = lower value

For one assay, the system named is CRL-7250. The method, boiled down: (§1)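 Cytotoxicity was measured as CellTiter-Glo ATP luminescence, read after 10 min at room temperature. Compound treatment of the cells lasted 48 or 72 hr at 37 degrees Celsius in a qHTS format.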
A further assay has as its system HEK293. The method, boiled down: as §1
In the next assay the test system is KB-3-1. The method, boiled down:
as §1

The next assay relates to NIH3T3. Put shortly:
as §1

We go through 22 compounds from PubChem BioAssay (NCATS).

Records with an inconclusive call do not appear. Unmarked numbers belong to inactive results. Active and inactive are the calls of the source. Calls follow the shape of the dose curve; as a rule, active = well fitted inhibition curve with a large enough effect; inconclusive = small, poorly fitted or top-dose-only effect; inactive = flat fitted curve, though single readings scatter.
% is scaled to controls: 0 for no effect and ±100 for the full control effect; potency is read from the fitted curve at half-maximal effect.

Turning to `CC1OC2OC(=O)C3(C)CC4=C(CO)C5=C(CC(=O)C4(C)C(C1=O)C23)C(C)(C)OC(=O)C5` (stereo not drawn), the max response in the assay with CRL-7250 is -28.4%; in the assay on HEK293 it was -12.2%; with KB-3-1, 2.12%; with NIH3T3, -2.31%.

For `CC(=O)OC1C(=O)C2(C)C(O)CC3OCC3(OC(C)=O)C2C(OC(=O)c2ccccc2)C2(O)CC(OC(=O)C(O)C(NC(=O)c3ccccc3)c3ccccc3)C(C)=C1C2(C)C` (stereo not drawn), the Potency is 58 nM (active) with CRL-7250, 7.3 nM (active) in the assay with HEK293, 8.2 nM (active) with KB-3-1 and 92 nM (active) in the assay on NIH3T3.

`CC(C)=CCC[C@](C)(O)[C@H]1CC[C@]2(C)[C@@H]1[C@H](O)CC1[C@@]3(C)CC[C@H](O)C(C)(C)[C@@H]3[C@@H](O[C@@H]3O[C@H](CO)[C@@H](O)[C@H](O)[C@H]3O[C@@H]3O[C@H](CO)[C@@H](O)[C@H](O)[C@H]3O)C[C@]12C` (stereo partly drawn): the values for the max response in the assay with CRL-7250, in the assay with HEK293 and with KB-3-1 were -7.72%, -11.9% and 3.39%, respectively. Further, in the assay with NIH3T3, the compound was called inactive.

Regarding `CNC(=O)c1cccc(-c2ccc3c(N4CCOC[C@@H]4C)nc(N4CCOC[C@@H]4C)nc3n2)c1`, the Potency is 580 nM (active) with CRL-7250, 366 nM (active) with HEK293, 326 nM (active) with KB-3-1 and 1300 nM (active) in the assay with NIH3T3.

For `CC1(C)CC2C=C(C(=O)O)C3COC(=O)C(O)(CO)C23C1` (stereo not drawn), the figures for the max response in the assay with CRL-7250, with HEK293 and in the assay with NIH3T3 were -19.1%, 4.03% and -0.118%, respectively. For the same compound, the result in the assay on KB-3-1 was inactive.

As for `CC(=O)c1ccc(O[C@@H]2O[C@H](CO)[C@@H](O)[C@H](O)[C@H]2O)cc1`, the max response is -8.35% in the assay on CRL-7250, -8.37% in the assay on HEK293, 2.85% with KB-3-1 and -22.7% with NIH3T3.

In the case of `c1cc(OCCCN2CCCCC2)ccc1CN1CCCCC1`, the values for the max response in the assay with CRL-7250, in the assay on HEK293 and in the assay with KB-3-1 were -3.26%, -18.4% and -5.63%, respectively. Also, the outcome with NIH3T3 was inactive.

For the compound `COc1ccc(C2COc3cc(O)ccc3C2)c(O)c1` (stereo not drawn), the max response in the assay on CRL-7250 was -2.17%; with HEK293, -0.71%; in the assay with KB-3-1, -10.5%; in the assay with NIH3T3 it was 4.68%.

In the case of `Cn1c(=O)n(-c2ccc(C(C)(C)C#N)cc2)c2c3cc(C#Cc4cccnc4)ccc3ncc21`, the Potency with CRL-7250 was 22.4 nM (active); with HEK293, 89.3 nM (active); with KB-3-1, 142 nM (active); in the assay on NIH3T3, 200 nM (active).

`CCCCc1nc2cc(/C=C/C(=O)NO)ccc2n1CCN(CC)CC`: the Potency was 5800 nM (active) in the assay with CRL-7250, 1840 nM (active) in the assay on HEK293, 1460 nM (active) with KB-3-1 and 5170 nM (active) with NIH3T3.

Regarding `CO[C@H]1/C=C/[C@@](C)(O)/C=C/C(=O)O[C@H](C)[C@@H](C)CC/C=C/1C`, the values for the max response in the assay with CRL-7250, in the assay with HEK293 and in the assay with KB-3-1 were -17.6%, -82.6% and -8.74%, respectively. The Potency with NIH3T3 is 3210 nM (active).

As to `CC(O)/C=C/C1OC(=O)CC1Nc1ccc(C(=O)O)cc1` (stereo not drawn), the max response in the assay with CRL-7250 is -10.3%; in the assay on HEK293, -8.85%; with KB-3-1, 5.7%. Moreover, the outcome in the assay on NIH3T3 was inactive.

Consider `Cn1c(=O)cc(N2CCCC(N)C2)n(Cc2cc(F)ccc2C#N)c1=O` (stereo not drawn), for which the max response in the assay with CRL-7250 is 3.15%; in the assay with HEK293, -7.1%; in the assay with KB-3-1, -0.0728%; in the assay on NIH3T3, -2.76%.

As for `FC(F)(F)c1ccc(Nc2nc(-c3c(C(F)(F)F)nc4ccccn34)cs2)cc1`, the Potency with CRL-7250 is 5800 nM (active); with HEK293 it was 326 nM (active); with KB-3-1 it was 206 nM (active); with NIH3T3 it was 1300 nM (active).

Turning to `CC(C)C[C@H](CC(=O)NO)C(=O)N[C@H](C(=O)N[C@@H](C)C(=O)NCCN)C(C)(C)C`, the compound was called inactive with CRL-7250, in the assay on KB-3-1 and with NIH3T3. Moreover, in the assay on HEK293, the max response was -1.44%.

Turning to `C[S+](CC[C@H](N)C(=O)[O-])C[C@H]1O[C@@H](n2cnc3c(N)ncnc32)[C@H](O)[C@@H]1O` (stereo partly drawn), the max response was -13.4% in the assay on CRL-7250, 3.53% in the assay with HEK293, 3.65% in the assay with KB-3-1 and -4.29% in the assay with NIH3T3.

As for `CC(=O)C1=C(C)N(c2cccc(C(F)(F)F)c2)C(=O)N[C@H]1c1ccc(C#N)nc1`, the max response was 2.3% with CRL-7250, -4.03% in the assay on HEK293, 1.77% in the assay on KB-3-1 and -21.8% with NIH3T3.

As to `Cc1ccc([N+](=O)[O-])cc1S(=O)(=O)N(C)/N=C/c1cnc2ccc(Br)cn12`, the Potency is 82 nM (active) in the assay with CRL-7250, 103 nM (active) in the assay on HEK293, 146 nM (active) in the assay on KB-3-1 and 461 nM (active) in the assay on NIH3T3.

For `C[C@H](NC(c1cccc2[nH]c(=O)c(=O)[nH]c12)P(=O)(O)O)c1ccc(Br)cc1` (stereo partly drawn), the max response in the assay on CRL-7250 is -1.1%; in the assay on HEK293 it was 1.8%. Besides, the outcome with KB-3-1 and in the assay on NIH3T3 was inactive.

With `CCC[C@@H]1O[C@@H]2C[C@H]3[C@@H]4CCC5=CC(=O)C=C[C@]5(C)[C@H]4[C@@H](O)C[C@]3(C)[C@]2(C(=O)CO)O1`, the max response in the assay on CRL-7250 was 0.403%; in the assay on HEK293, 0.791%; in the assay on NIH3T3, -20.8%. In addition, the call with KB-3-1 was inactive.

In the case of `COc1ccc(C2(O)c3ccccc3NC(=O)C2O)cc1` (stereo not drawn), the max response in the assay with CRL-7250 was 0.154%; in the assay with HEK293 it was -5.12%. Besides, the compound was called inactive in the assay on KB-3-1 and in the assay with NIH3T3.

`CCNC(=O)Nc1ccc(-c2nc3c(c(N4CCOC[C@@H]4C)n2)CCN(c2ncccn2)C3)cc1`: the Potency in the assay with CRL-7250 is 259 nM (active); in the assay with HEK293, 184 nM (active); in the assay with KB-3-1, 291 nM (active); in the assay with NIH3T3, 1030 nM (active).
